From PubChem BioAssay AID504329 (Southern Research Specialized Biocontainment Screening …, 2011)
The campaign covered roughly 340,000 compounds. About 1,000 (0.29%) were called active. A selection follows. Measured potencies and affinities stand elsewhere. Values without a mark were called inactive. Rule as the data show it: inconclusive = inhibition above about 27% without an active follow-up result; inactive = below that.

Assay: NS1A inhibition, H1N1 influenza, cell based functional assay (AID 504329)
Details: percent inhibition, at 12.5 µM, active compounds read high

Row | SMILES | inhibition
1 | CC(=O)c1ccc(NC(=O)C(C)Nc2ccc(Cl)cc2)cc1 (stereo not drawn) | -4.25%
2 | COC(=O)C(=CC(=CN(C)C)C=C(C(=O)OC)C(=O)OC)C(=O)OC | -13.2%
3 | CC(C)Cn1c(NCCO)nc2ccccc21 | -6.72%
4 | O=C(COC(=O)c1ccccn1)Nc1cccc2ccccc12 | -2.54%
5 | O=c1[nH]c(-c2ccccn2)cc2ccccc12 | -3.67%
6 | CN(C)CCCNCC(=O)Nc1ccccc1N1CCOCC1 | 5.38%
7 | O=C(COc1ccc2ccccc2c1)N1CCN(C(=O)c2ccco2)CC1 | -12.2%
8 | CN(C)S(=O)(=O)c1cccc2c1C(=O)c1ccccc1C2=O | 4.55%
9 | CNc1c(C(=O)O)ccc2c1C(=O)c1ccccc1C2=O | 13.4%
10 | CC(=O)NC1=C(Nc2ccc(N(C)C)cc2)C(=O)c2ccccc2C1=O | 12.5%
11 | O=C1c2ccccc2C(=O)c2c1cccc2N(CCO)CCO | 4.16%
12 | CN(C=[N+](C)C)c1cccc2c1C(=O)c1ccccc1C2=O | 3.5%
13 | CCN(CC)CC(=O)Nc1cccc2c1C(=O)c1ccccc1C2=O | 11%
14 | CC(C)C[C@H]1COCCS(=O)(=O)N1Cc1cccc(F)c1 | -14.6%
15 | Cc1ccc(NC(=O)CC2S/C(=N/c3nccs3)N(C)C2=O)c(C)c1 (stereo not drawn) | 2.84%
16 | CCCCNC(=O)NNC(=O)c1ccoc1C | 0.18%
17 | Cc1cc2oc(=O)cc(COC(=O)Cn3cnnn3)c2cc1C(C)C | -1.41%
18 | Cc1nc(SCC(=O)Nc2c(C)n(C)n(-c3ccccc3)c2=O)c2cnn(-c3ccccc3)c2n1 | -4.59%
19 | CCNc1nc(NCC)nc(N(C)n2cnnc2)n1 | -22%
20 | CC(C)Nc1nc(NC(C)C)nc(N(C)N)n1 | 14.6%
21 | COc1ccccc1C(=O)NNS(=O)(=O)c1ccc(F)cc1 | -5.08%
22 | CCc1ccc(NS(=O)(=O)c2c(C(=O)N3CCOCC3)c(C)n(C)c2C)cc1 | 0.85%
23 | CCOC(=O)C(C)Oc1ccccc1C1NC(=O)NC(C)=C1C(=O)Nc1ccc(C)c(C)c1 (stereo not drawn) | -6.31%
24 | [O-][n+]1c2c(nn1-c1ccccc1)/C(=N/O)CCC2 | -6.08%

Row | SMILES | inhibition
25 | CCOC(=O)Cc1nnc(NC(=O)COc2ccc(F)cc2)s1 | 6.17%
26 | O=C(Nc1nc(-c2ccco2)c(-c2ccco2)s1)c1c(F)cccc1Cl | -14.8%
27 | CC1=CC(=NNS(=O)(=O)c2ccc([N+](=O)[O-])cc2)CC(C)(C)C1 | 4.39%
28 | CC1(C)OC(=O)C(=NNc2ccccc2[N+](=O)[O-])C(=O)O1 | 3.07%
29 | CC(=O)COc1cc(C)cc2oc(=O)c(C)c(C)c12 | 11.6%
30 | CCc1ccc2c(c1)C1(NN=C(c3cccc4ccccc34)S1)C(=O)N2 (stereo not drawn) | 11.6%
31 | CCc1ccc2c(c1)C1(NN=C(c3ccc(C)cc3)S1)C(=O)N2 (stereo not drawn) | 22.9%
32 | CCOc1ccccc1Nc1cc(C)nc2ccc(C)cc12 | 6.09%
33 | Cc1ccc(N2CC(NS(=O)(=O)c3cc(F)ccc3F)CC2=O)cc1C (stereo not drawn) | 9.69%
34 | CC(=O)Nc1ccc(S(=O)(=O)NCc2ccc3c(c2)cc(C)n3C)cc1 | 19.1%
35 | CCCS(=O)(=O)NCc1ccc2c(c1)cc(C)n2C | 7.25%
36 | Cc1ccc(S(=O)(=O)NCc2csc(C)n2)cc1 | -0.87%
37 | Cc1cc2cc(CNS(=O)(=O)c3ccccc3)ccc2n1C | 17%
38 | Cc1cc(C)c(S(=O)(=O)NCc2ccc3c(c2)cc(C)n3C)c(C)c1 | 21.8%
39 | CCS(=O)(=O)NCc1ccc2c(c1)cc(C)n2C | 10.3%
40 | Cc1nc(CNS(=O)(=O)c2ccc(Oc3ccccc3)cc2)cs1 | -11.2%
41 | O=S(=O)(NCc1ccccc1)c1ccc2ccccc2c1 | -9.3%
42 | COc1ccccc1C(=O)NCC(=O)OCC(=O)c1ccc2c(c1)-c1ccccc1C2 | 2.5%
43 | CSc1ccccc1OCc1cc(C(=O)N2CCN(c3ncccn3)CC2)no1 | -3.62%
44 | O=C(c1ccccc1F)N1CCCc2ccccc21 | -3.09%
45 | CCOC(=O)CN(C(=O)CNC(=O)c1cccs1)C(C(=O)NC1CCCC1)c1ccncc1 (stereo not drawn) | -5%
46 | CCC(C(=O)N/N=C/c1cccnc1)c1ccccc1 (stereo not drawn) | -5.44%
47 | Cc1cc(C(=O)NC2CCCN(Cc3ccccc3F)C2)n[nH]1 (stereo not drawn) | -3.85%
48 | C=CCNC(=S)Nc1ccccc1-c1nnc2n1CCCCC2 | 9.65%

Row | SMILES | inhibition
49 | COC(=O)c1cc(C(=O)OCC(=O)NC2CCCCCCC2)cc([N+](=O)[O-])c1 | -0.07%
50 | Cc1ccc(CNC(=O)COc2ccc(C)nc2[N+](=O)[O-])cc1 | -5.51%
51 | CCCCC(=O)Nc1c2c(nn1-c1ccc(C)cc1)CS(=O)(=O)C2 | -7.59%
52 | COC(=O)c1c(C)cc(C)c2c1CC(C)(C)C2=O | 5.46%
53 | O=C(Nc1nccs1)c1ccc(F)c(S(=O)(=O)N2CCOCC2)c1 | -4.84%
54 | Cc1ccc(S(=O)(=O)N2CCOCC2)cc1C(=O)Nc1nc(-c2ccccn2)cs1 | 7.65%
55 | O=C(Nc1ccccc1)c1ccc(F)c(S(=O)(=O)N2CCOCC2)c1 | 5.59%
56 | COc1ccc(C(=O)Nc2nc(-c3ccccn3)cs2)cc1S(=O)(=O)N1CCOCC1 | -8.69%
57 | Cc1ccc(S(=O)(=O)N2CCOCC2)cc1C(=O)Nc1nc(-c2cccnc2)cs1 | -7.87%
58 | Cc1ccc(C(=O)Nc2ccccn2)cc1S(=O)(=O)N1CCOCC1 | -1.96%
59 | CCC(NC(=O)COc1cc2c(c3oc(=O)c(C)c(C)c13)CCC(C)(C)O2)C(=O)O (stereo not drawn) | -8.88%
60 | CC(C)CCN1CC(=O)N2Cc3[nH]c4ccccc4c3C[C@H]2C1=O | 19.7%
61 | Cc1c(CNC2CCCC(C)C2C)c(C(=O)O)c(C)n1Cc1ccccc1 (stereo not drawn) | -12.9%
62 | CC(C)NC(=O)NC(=O)COC(=O)c1cc(S(=O)(=O)N2CCCCC2)ccc1N1CCOCC1 | -4.42%
63 | Cc1ccc(S(=O)(=O)N2CCCC2C(=O)OCc2ccccc2)cc1 (stereo not drawn) | 1.42%
64 | COc1ccc(C(Nc2cc(C)ccn2)c2ccc3ccc(C)nc3c2O)cc1 (stereo not drawn) | 7.32%
65 | Oc1ccccc1C(Nc1nccs1)c1ccc2cccnc2c1O (stereo not drawn) | 21.5%
66 | Cc1ccc2ccc(C(Nc3cccc(C(F)(F)F)c3)c3cccnc3)c(O)c2n1 (stereo not drawn) | 11.9%
67 | Oc1c(C(Nc2cccc(C(F)(F)F)c2)c2cccnc2)ccc2cccnc12 (stereo not drawn) | -1.29%
68 | COc1ccccc1NC(c1cccnc1)c1ccc2cccnc2c1O (stereo not drawn) | 17.3%
69 | Cc1ccnc(NC(c2ccccc2)c2ccc3cccnc3c2O)c1 (stereo not drawn) | 7.45%
70 | Cc1ccc2ccc(C(Nc3ccccn3)c3ccccc3)c(O)c2n1 (stereo not drawn) | 32.6%
71 | Cc1cc(NC(c2ccc(Cl)cc2)c2ccc3cccnc3c2O)no1 (stereo not drawn) | -17.5%
72 | CC(C)CNC(=O)COc1cccc(C(=O)NCc2ccccc2)c1 | -16.8%

Row | SMILES | inhibition
73 | O=C(CN1C(=O)c2cccc3cccc1c23)NCc1cccnc1 | -7.77%
74 | Cc1cc(S(=O)(=O)Nc2ccc(N3CCOCC3)cc2)ccc1Br | 9.89%
75 | Cc1ccc(-n2nc3c(=O)n(CCCC(=O)NCc4cccc(F)c4)nc(C)c3c2C)cc1 | 4.12%
76 | Cc1c2cnn(CC(=O)NCCN3CCOCC3)c(=O)c2c(C)n1Cc1ccccc1 | 7.12%
77 | Cc1ccc(Nc2nc(N)nc(CSc3nnnn3-c3ccccc3)n2)cc1 | -1.1%
78 | COc1cccc(CN(C)C(=O)c2ccc(NS(=O)(=O)c3ccc4[nH]c(=O)[nH]c4c3)cc2)c1OC | -3.23%
79 | CC(C(=O)Nc1cccc(S(=O)(=O)N2CCOCC2)c1)N1CCN(C/C=C/c2ccccc2)CC1 (stereo not drawn) | -4.15%
80 | CCOC(=O)Cc1csc(NS(=O)(=O)c2ccc(NC(C)=O)cc2)n1 | -2.56%
81 | CCc1ccc(S(=O)(=O)/N=C2\C=C(Nc3cccc(C(=O)O)c3)C(=O)c3ccccc32)cc1 | 24.6%
82 | Cc1cc(C)c(S(=O)(=O)/N=C2\C=C(NS(=O)(=O)c3ccccc3)C(=O)c3ccccc32)c(C)c1 | 0.45%
83 | Cc1ccc(S(=O)(=O)/N=C2\C=C(Nc3cccc(C(=O)O)c3)C(=O)c3ccccc32)c(C)c1 | 25.4%
84 | O=C(O)c1ccc(NC2=C/C(=N/S(=O)(=O)c3ccccc3)c3ccccc3C2=O)cc1 | 15.2%
85 | O=C(COC(=O)c1c(F)cccc1F)Nc1ccc(N2CCCCC2)cc1 | -4.21%
86 | CCOc1ccc(-n2c(SCc3cc(=O)oc4cc(C)c(C(C)C)cc34)nnc2-c2cccnc2)cc1 | 2.59%
87 | COc1ccc(C2CC3(CC(C)(C)NC(SC)=N3)Oc3cc(O)cc(C)c32)cc1 (stereo not drawn) | 2.74%
88 | CCCN1CCC(NC(=O)C2CCCCC2C(=O)O)CC1 (stereo not drawn) | -9.23%
89 | CC(c1ccon1)N(C)C(=O)c1ccc(OC2CCN(C(=O)C3CC3)CC2)cc1 (stereo not drawn) | 1.15%
90 | CC(=O)c1ccc(N=c2scc(C)n2C(C)C)cc1 | 2.71%
91 | Clc1ccc(/C=N/N2CCCCC2)cc1 | 10.3%
92 | CCN(CC)c1ccc(C=NN2CCCCCC2)cc1 | 1.15%
93 | COc1ccc(CNCC2COc3ccccc3O2)cc1 (stereo not drawn) | -2.36%
